From the supplement of paper PMC10849652
The full data set covers some 8,800 targets. This sample favours those with a hit. About 0.5% of all pairs of compound and target were hits.

Assays:
Assay in all cases: log2 fold change, soluble protein after heating vs DMSO (PISA); higher = thermal stabilisation; K562 lysate, 10 uM; active = over 0.2 and 3.5 SD of the protein, either way, in both replicates (recomputed)
erlotinib = compound: C#Cc1cccc(Nc2ncnc3cc(OCCOC)c(OCCOC)cc23)c1 [erlotinib]
Summary of the method: (§1)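 Log-two fold change in thermal stability relative to solvent controls is reported from duplicates. For each sample, crude K562 extract from dounce-homogenised pellets in PBS pH 7.4 with 1 mM MgCl2, at 1 mg/mL protein, was treated with 10 μM compound for 30 min. Aliquots heated for 3 min across 48°C-58°C were pooled, brought to 0.5% NP-40 at 4°C and cleared at 21,000xg for 90 min. The supernatant was quantified by TMTpro 16plex LC-MS/MS with channel sums equalised.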

[1] = compound: C/C(=N\NC(=O)C1=CC(=CC=C1)S(=O)(=O)N2CCOCC2)/C3=C(C=CC(=C3)Cl)O
Summary of the method: as §1

[2] = compound: C1=CC(=CC=C1C2=NC3=C(N2)C=C(C=C3)C(=O)N)OC4=CC=C(C=C4)Cl
Summary of the method: as §1

[3] = compound: C1=CC2=C(C=CC(=C2)/C=C\3/C(=O)NC(=NCC4=CC=CS4)S3)N=C1
Summary of the method: as §1

[4] = compound: C1=CC2=NC=CN=C2C=C1/C=C/3\C(=O)NC(=O)S3
Summary of the method: as §1

[5] = compound: C1=CC=C(C=C1)C2=NC(=C(N2)C3=CC=NC=C3)C4=CC(=C(C=C4)Cl)O
Summary of the method: as §1

[6] = compound: C1=CC=C2C(=C1)C3=NNC4=CC=CC(=C43)C2=O
Summary of the method: as §1

[7] = compound: C1CCN(C1)C(=O)NC2=CC=CC(=C2)NC3=NC=C(C(=N3)NCCC4=CN=CN4)Br
Summary of the method: as §1

[8] = compound: C1CN(CCC1(CC2=CC=C(C=C2)Cl)N)C3=NC=NC4=C3C=CN4
Summary of the method: as §1

IRAK-1-4 Inhibitor I = compound: C1COCCN1CCN2C3=CC=CC=C3N=C2NC(=O)C4=CC(=CC=C4)[N+](=O)[O-] [IRAK-1-4 Inhibitor I]
Summary of the method: as §1

Measured: log2 fold change

SRP54 (UniProt P61011)
inactive: erlotinib -0.026 | [1] 0.017 | [2] 0.035 | [3] 0.023 | [4] -0.043 | [5] 0.005 | [6] -0.039 | [7] -0.047 | [8] -0.003 | IRAK-1-4 Inhibitor I -0.014

SLC29A2 (UniProt Q14542)
inactive: erlotinib -0.147 | [1] 0.016 | [2] -0.04 | [3] 0.013 | [4] -0.028 | [5] -0.033 | [6] 0.018 | [7] 0.018 | [8] 0.085 | IRAK-1-4 Inhibitor I 0.102

SF3B6 (UniProt Q9Y3B4)
UniProt Q9Y3B4, sequence (Q9Y3B4 whole entry, looked up): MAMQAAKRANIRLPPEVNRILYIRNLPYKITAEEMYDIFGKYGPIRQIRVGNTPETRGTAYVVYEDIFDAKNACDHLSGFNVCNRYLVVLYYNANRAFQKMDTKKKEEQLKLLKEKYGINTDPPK
inactive: erlotinib 0.011 | [1] 0.047 | [2] 0 | [3] 0.001 | [4] 0.043 | [5] 0.034 | [6] 0.044 | [7] 0.004 | [8] -0.034 | IRAK-1-4 Inhibitor I -0.024

TAPT1 (UniProt Q6NXT6)
inactive: erlotinib 0 | [1] -0.092 | [2] 0.068 | [3] -0.038 | [4] -0.001 | [5] -0.059 | [6] -0.039 | [7] -0.059 | [8] 0.01 | IRAK-1-4 Inhibitor I 0.002

SLC25A17 (UniProt O43808)
inactive: erlotinib 0.035 | [1] 0.057 | [2] 0.061 | [3] 0.014 | [4] -0.015 | [5] 0.012 | [6] -0.021 | [7] 0.012 | [8] 0.03 | IRAK-1-4 Inhibitor I 0.056

TANGO6 (UniProt Q9C0B7)
inactive: erlotinib 0.045 | [1] -0.04 | [2] 0.012 | [3] -0.011 | [4] 0.009 | [5] -0.049 | [6] -0.048 | [7] 0.007 | [8] 0.023 | IRAK-1-4 Inhibitor I 0.048

SND1 (UniProt Q7KZF4)
inactive: erlotinib 0.022 | [1] 0.042 | [2] -0.009 | [3] 0.007 | [4] 0.031 | [5] 0.017 | [6] -0.042 | [7] 0.005 | [8] -0.005 | IRAK-1-4 Inhibitor I -0.012

SLC27A4 (UniProt Q6P1M0)
inactive: erlotinib 0.022 | [1] 0.01 | [2] -0.023 | [3] 0.052 | [4] 0.063 | [5] -0.009 | [6] 0.041 | [7] 0.015 | [8] 0.084 | IRAK-1-4 Inhibitor I -0.003

SH3GL1 (UniProt Q99961)
inactive: erlotinib -0.009 | [1] 0.016 | [2] -0.022 | [3] -0.004 | [4] -0.008 | [5] 0.001 | [6] -0.003 | [7] -0.027 | [8] 0.006 | IRAK-1-4 Inhibitor I -0.017

SKA2 (UniProt Q8WVK7)
inactive: erlotinib -0.006 | [1] -0.058 | [2] 0.014 | [3] -0.011 | [4] -0.042 | [5] 0.001 | [6] -0.081 | [7] -0.006 | [8] -0.019 | IRAK-1-4 Inhibitor I -0.056

SSB (UniProt P05455)
UniProt P05455, sequence (P05455 whole entry, looked up): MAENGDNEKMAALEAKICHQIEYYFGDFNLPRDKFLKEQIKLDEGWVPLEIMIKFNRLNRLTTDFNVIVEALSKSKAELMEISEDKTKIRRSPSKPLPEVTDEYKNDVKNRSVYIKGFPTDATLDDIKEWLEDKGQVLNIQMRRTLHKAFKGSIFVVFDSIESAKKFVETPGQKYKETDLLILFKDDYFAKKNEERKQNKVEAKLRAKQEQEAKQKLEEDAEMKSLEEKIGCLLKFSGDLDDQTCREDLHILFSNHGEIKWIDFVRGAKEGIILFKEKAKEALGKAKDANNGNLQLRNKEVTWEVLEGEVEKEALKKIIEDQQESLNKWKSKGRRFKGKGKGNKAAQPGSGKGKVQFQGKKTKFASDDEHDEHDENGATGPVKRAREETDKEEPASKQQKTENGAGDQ
inactive: erlotinib -0.008 | [1] 0.007 | [2] -0.014 | [3] -0.025 | [4] -0.009 | [5] 0.001 | [6] -0.015 | [7] 0.013 | [8] 0.002 | IRAK-1-4 Inhibitor I -0.011

SLC35A3 isoform 2 (UniProt Q9Y2D2)
inactive: erlotinib -0.036 | [1] 0.057 | [2] 0.077 | [3] 0.001 | [5] -0.166 | [6] -0.006 | [7] -0.036 | [8] -0.002 | IRAK-1-4 Inhibitor I 0.164

SPAG1 (UniProt Q07617)
active: [4] 1.01
inactive: [1] -0.045 | [3] -0.089 | [5] -0.034 | [6] -0.063 | IRAK-1-4 Inhibitor I 0.042

SMPD2 (UniProt O60906)
active: erlotinib -1.38
inactive: [2] -0.551 | [5] -0.112 | [7] -0.024 | [8] 0.022 | IRAK-1-4 Inhibitor I 0.065

TAOK2 (UniProt Q9UL54)
UniProt Q9UL54, sequence (Q9UL54 whole entry, looked up): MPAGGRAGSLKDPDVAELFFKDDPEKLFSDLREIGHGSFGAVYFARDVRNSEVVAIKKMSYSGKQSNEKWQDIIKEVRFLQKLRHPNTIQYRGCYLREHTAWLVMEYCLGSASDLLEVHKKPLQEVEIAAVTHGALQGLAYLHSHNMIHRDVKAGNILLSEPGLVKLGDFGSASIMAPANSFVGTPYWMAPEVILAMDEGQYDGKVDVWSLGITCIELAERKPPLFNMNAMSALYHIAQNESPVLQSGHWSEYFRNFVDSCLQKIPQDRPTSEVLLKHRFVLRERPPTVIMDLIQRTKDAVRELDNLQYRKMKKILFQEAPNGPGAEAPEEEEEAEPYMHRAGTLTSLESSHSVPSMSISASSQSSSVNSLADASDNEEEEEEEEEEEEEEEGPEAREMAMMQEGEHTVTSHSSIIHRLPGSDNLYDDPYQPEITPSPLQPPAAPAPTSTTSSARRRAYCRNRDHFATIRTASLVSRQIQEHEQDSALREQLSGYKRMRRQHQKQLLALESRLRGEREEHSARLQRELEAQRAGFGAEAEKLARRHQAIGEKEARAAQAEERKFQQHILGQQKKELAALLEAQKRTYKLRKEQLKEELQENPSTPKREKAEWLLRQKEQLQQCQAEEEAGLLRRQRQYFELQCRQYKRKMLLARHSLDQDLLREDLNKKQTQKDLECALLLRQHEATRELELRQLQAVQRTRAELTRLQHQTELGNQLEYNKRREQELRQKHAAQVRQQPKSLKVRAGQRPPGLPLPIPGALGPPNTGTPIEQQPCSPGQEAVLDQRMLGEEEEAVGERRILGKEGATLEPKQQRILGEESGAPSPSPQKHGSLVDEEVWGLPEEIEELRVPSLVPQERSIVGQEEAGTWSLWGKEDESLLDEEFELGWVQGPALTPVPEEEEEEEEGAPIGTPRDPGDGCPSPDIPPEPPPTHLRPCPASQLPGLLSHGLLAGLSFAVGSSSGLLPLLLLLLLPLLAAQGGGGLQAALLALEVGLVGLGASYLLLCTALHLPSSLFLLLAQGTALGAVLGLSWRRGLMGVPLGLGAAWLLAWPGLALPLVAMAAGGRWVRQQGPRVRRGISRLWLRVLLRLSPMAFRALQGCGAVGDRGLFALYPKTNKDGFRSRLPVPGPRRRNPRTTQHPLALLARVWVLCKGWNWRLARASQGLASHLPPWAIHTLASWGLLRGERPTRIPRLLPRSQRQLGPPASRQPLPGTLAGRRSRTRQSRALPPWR
inactive: [1] 0.006 | [3] -0.034 | [4] 0.072 | [5] -0.031 | [7] 0.038 | [8] 0.058 | IRAK-1-4 Inhibitor I 0.072
active: [6] 0.729

TAF1B (UniProt Q53T94)
inactive: [1] -0.283 | [3] -0.123 | [4] -0.001 | [5] 0.024 | [6] 0.013 | [7] 0.345 | [8] 0.123 | IRAK-1-4 Inhibitor I -0.061

SNAPC2 (UniProt Q13487)
inactive: erlotinib 0.131 | [2] 0.022 | [4] -0.21 | [5] 0.087 | IRAK-1-4 Inhibitor I -0.166

STK17B (UniProt O94768)
inactive: erlotinib -0.041 | [2] -0.341 | [5] -0.022 | IRAK-1-4 Inhibitor I -0.065

SLCO4A1 (UniProt Q96BD0)
inactive: [4] 0.08

SLC40A1 (UniProt Q9NP59)
inactive: erlotinib 0.188 | [1] -0.035 | [2] 0.233 | [3] 0.042 | [5] -0.052 | [6] -0.122 | [7] -0.015 | [8] 0.05 | IRAK-1-4 Inhibitor I 0.048

SIX5 (UniProt Q8N196)
inactive: erlotinib -0.062 | [2] -0.05 | [4] -0.046 | [5] -0.034 | IRAK-1-4 Inhibitor I -0.141

SMC4 (UniProt C9JJ64)
inactive: [4] -0.013

SLC39A13 (UniProt Q96H72)
inactive: erlotinib 0.344 | [2] 0.063 | [5] -0.252 | IRAK-1-4 Inhibitor I -0.025

STK26 isoform 3 (UniProt Q9P289)
inactive: [7] 0.272 | [8] -0.045

SKP2 (UniProt Q13309)
UniProt Q13309, sequence (Q13309 whole entry, looked up): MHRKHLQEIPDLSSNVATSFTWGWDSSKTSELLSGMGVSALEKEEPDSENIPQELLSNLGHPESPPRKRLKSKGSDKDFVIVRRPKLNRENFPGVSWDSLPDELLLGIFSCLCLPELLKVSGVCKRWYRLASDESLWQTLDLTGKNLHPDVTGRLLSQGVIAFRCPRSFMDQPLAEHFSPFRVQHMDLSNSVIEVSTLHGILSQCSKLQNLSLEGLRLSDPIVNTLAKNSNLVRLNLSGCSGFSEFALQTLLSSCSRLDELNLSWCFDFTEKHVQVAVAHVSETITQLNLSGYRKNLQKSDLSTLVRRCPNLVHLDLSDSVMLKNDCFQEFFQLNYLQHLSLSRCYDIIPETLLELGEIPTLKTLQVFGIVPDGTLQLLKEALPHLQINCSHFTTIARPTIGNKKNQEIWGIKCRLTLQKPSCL
inactive: erlotinib 0.06 | [1] -0.053 | [2] -0.063 | [3] 0.027 | [5] -0.023 | [6] -0.029 | [7] -0.027 | [8] 0.044 | IRAK-1-4 Inhibitor I -0.002

TARDBP (UniProt K7EN94)
inactive: [1] 0.293 | [3] -0.12 | [6] -0.12 | [7] 0.001 | [8] -0.19

STAR (UniProt P49675)
inactive: erlotinib 0.207 | [1] 0.01 | [2] -0.192 | [3] -0.029 | [5] 0.042 | [6] -0.058 | [7] -0.125 | [8] -0.035 | IRAK-1-4 Inhibitor I -0.031

SZT2 (UniProt Q5T011)
inactive: erlotinib 0.043 | [2] -0.089 | [4] 0.134 | [5] -0.013 | [7] -0.004 | [8] 0.016 | IRAK-1-4 Inhibitor I 0.014

SURF2 (UniProt Q15527)
UniProt Q15527, sequence (Q15527 whole entry, looked up): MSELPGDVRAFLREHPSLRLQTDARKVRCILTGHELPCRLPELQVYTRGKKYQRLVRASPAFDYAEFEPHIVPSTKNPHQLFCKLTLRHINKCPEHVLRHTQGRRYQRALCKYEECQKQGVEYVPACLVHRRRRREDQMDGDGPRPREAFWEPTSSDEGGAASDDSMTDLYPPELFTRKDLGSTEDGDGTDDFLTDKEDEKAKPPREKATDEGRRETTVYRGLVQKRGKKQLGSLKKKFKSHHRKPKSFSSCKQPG
inactive: [1] 0.087 | [3] -0.019 | [4] 0.02 | [5] -0.004 | [6] 0.022 | [7] 0.051 | [8] 0.074 | IRAK-1-4 Inhibitor I 0.035

STAU1 isoform 3 (UniProt O95793)
UniProt O95793, sequence (O95793 whole entry, looked up): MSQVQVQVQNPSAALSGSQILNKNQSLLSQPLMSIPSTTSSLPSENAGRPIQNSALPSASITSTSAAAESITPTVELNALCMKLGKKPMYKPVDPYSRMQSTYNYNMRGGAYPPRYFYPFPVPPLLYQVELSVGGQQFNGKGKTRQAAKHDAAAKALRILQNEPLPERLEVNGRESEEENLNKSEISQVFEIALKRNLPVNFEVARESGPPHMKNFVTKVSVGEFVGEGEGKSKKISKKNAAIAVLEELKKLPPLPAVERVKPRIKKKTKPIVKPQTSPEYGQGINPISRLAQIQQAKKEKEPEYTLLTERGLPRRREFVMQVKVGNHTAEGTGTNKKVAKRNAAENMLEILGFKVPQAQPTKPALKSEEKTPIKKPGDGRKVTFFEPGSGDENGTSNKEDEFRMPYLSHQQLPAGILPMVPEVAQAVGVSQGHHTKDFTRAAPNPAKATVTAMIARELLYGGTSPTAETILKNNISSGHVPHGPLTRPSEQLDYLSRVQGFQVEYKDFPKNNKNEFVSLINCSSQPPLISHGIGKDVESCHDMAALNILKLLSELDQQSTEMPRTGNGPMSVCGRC
inactive: erlotinib -0.006 | [2] -0.016 | [4] -0.103

SNAP23 isoform 2 (UniProt O00161)
UniProt O00161, sequence (O00161 whole entry, looked up): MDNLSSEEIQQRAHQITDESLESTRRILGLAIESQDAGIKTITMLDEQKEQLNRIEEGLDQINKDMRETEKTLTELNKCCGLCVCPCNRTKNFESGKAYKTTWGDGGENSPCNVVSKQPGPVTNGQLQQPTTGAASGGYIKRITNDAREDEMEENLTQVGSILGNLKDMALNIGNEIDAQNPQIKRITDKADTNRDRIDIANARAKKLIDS
inactive: erlotinib 0.042 | [1] -0.019 | [2] 0.27 | [3] -0.006 | [5] -0.071 | [6] -0.117 | [7] 0.104 | [8] -0.08 | IRAK-1-4 Inhibitor I 0.057

STK38L (UniProt Q9Y2H1)
UniProt Q9Y2H1, sequence (Q9Y2H1 whole entry, looked up): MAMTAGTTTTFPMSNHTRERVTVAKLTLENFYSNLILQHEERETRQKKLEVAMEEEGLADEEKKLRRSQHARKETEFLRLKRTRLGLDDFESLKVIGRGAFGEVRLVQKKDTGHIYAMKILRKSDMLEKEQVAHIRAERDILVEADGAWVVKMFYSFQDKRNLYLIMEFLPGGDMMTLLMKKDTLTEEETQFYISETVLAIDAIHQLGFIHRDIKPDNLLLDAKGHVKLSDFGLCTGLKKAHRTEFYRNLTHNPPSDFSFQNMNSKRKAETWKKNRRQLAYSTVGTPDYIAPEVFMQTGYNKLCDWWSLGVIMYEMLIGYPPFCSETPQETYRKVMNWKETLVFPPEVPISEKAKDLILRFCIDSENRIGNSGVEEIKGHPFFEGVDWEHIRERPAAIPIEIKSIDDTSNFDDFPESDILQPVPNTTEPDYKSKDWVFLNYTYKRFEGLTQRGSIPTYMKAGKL
inactive: erlotinib -0.001 | [2] -0.163 | [5] 0.113 | [7] -0.027 | [8] 0.11 | IRAK-1-4 Inhibitor I 0.011

SLC22A18 (UniProt Q96BI1)
inactive: erlotinib -0.008 | [1] 0.043 | [2] -0.018 | [3] 0.049 | [4] -0.147 | [6] -0.03 | [7] -0.062 | [8] 0.004

SMIM1 (UniProt B2RUZ4)
UniProt B2RUZ4, sequence (B2RUZ4 whole entry, looked up): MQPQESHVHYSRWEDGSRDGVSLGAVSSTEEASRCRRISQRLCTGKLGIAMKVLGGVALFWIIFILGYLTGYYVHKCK
inactive: erlotinib 0.172 | [2] -0.145 | [4] -0.114 | [5] 0.063 | [7] 0.086 | [8] -0.016 | IRAK-1-4 Inhibitor I -0.214

SIN3B (UniProt O75182)
UniProt O75182, sequence (O75182 whole entry, looked up): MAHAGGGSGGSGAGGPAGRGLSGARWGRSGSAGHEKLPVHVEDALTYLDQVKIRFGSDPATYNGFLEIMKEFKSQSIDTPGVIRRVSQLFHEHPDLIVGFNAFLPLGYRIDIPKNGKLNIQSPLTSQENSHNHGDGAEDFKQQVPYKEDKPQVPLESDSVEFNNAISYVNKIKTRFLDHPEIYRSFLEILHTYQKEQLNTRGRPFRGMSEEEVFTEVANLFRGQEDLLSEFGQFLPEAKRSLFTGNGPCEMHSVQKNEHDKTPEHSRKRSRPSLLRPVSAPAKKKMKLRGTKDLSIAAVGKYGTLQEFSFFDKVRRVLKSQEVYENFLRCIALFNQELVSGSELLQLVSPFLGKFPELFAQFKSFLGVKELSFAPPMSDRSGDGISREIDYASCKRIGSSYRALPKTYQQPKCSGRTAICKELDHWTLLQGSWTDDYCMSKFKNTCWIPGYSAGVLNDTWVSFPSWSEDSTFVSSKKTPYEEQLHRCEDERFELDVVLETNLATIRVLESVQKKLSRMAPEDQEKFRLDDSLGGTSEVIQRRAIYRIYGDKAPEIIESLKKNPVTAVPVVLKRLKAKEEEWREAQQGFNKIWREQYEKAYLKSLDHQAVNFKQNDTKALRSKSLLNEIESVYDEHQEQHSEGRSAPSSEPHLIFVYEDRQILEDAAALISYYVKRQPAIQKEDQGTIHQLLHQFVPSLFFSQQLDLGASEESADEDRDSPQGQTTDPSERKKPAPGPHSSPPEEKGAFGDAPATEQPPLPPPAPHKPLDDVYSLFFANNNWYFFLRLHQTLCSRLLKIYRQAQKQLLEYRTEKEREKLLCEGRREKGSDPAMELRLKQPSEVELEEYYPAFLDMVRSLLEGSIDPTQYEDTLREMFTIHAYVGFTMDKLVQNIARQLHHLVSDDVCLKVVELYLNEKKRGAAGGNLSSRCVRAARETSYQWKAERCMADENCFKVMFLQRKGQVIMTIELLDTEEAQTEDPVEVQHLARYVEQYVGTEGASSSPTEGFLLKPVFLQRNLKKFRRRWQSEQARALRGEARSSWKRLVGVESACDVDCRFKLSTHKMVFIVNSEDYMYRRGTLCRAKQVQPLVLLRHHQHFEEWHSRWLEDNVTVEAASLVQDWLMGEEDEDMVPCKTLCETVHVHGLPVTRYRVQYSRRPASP
inactive: [1] -0.167 | [3] -0.018 | [6] 0.046 | [7] -0.071 | [8] 0.132
